Results filed as inconclusive are left out. The source made the active and inactive calls. Unless noted, calls come from the whole dose curve; as a rule, active = well fitted curve in either direction with a large enough effect (not every such curve was filed as active); inconclusive = small, poorly fitted or top-dose-only effect, or another doubt; inactive = flat fitted curve, though single readings scatter.
What was measured:
[1] = AP1 Signaling Pathway (AID 357); conditions: ME-180 (cervical carcinoma) AP-1-bla reporter, EGF-induced, beta-lactamase ratio, 5 h; at 17.2 µM (top of the series) unless noted; note: % is set by controls: 0 for no effect and ±100 for the full control effect
Procedure, shortened: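 AP-1-bla ME-180 cells with beta-lactamase reporter under AP-1 response element, stimulated with EC50 EGF; compounds titrated, 5 hours at 37 degrees Celsius. CCF4 read at 460/530 nm ratio; positive and negative modulators judged by AC50.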

[2] = NFAT Signaling Pathway (AID 444); conditions: Jurkat NFAT-bla M1, carbachol, beta-lactamase ratio, 5 h; at 17.2 µM (top of the series) unless noted;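 note: carbachol stimulus at about its EC50 of 1 µM final; % is set by controls: 0 for no effect and ±100 for the full control effect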
Procedure, shortened: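 Jurkat cells with NFAT-driven β-lactamase reporter and co-expressed M1 receptor, stimulated with carbachol (final 1 uM, ~EC50), compound titration, 5 h at 37 °C. CCF4 loaded 1 h at RT; 460/530 nm ratio gave %activity and AC50.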

[3] = biological target: Glucocorticoid receptor (Homo sapiens) (UniProt P04150); assay: GR-GFP Redistribution (AID 450;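 active = compounds whose dose series gives a full or clear partial fitted curve of increased nuclear translocation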; note: potency is the fitted concentration of half-maximal effect)
[4] = biological target: Glucocorticoid receptor (Homo sapiens) (UniProt P04150); assay: GR-EFC Redistribution (AID 451; calls by dose curve; note: potency is the fitted concentration of half-maximal effect); conditions: CHO-K1 GR-EFC translocation, beta-gal luminescence, 2 h
Procedure, shortened: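 CHO-K1 cells expressing nuclear EA and GR-ED fragments of b-gal; compounds titrated up to 46 uM final, 2 h at 37 C. GR nuclear translocation read as complemented b-gal luminescence after 1 h RT detection.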

[5] = biological target: 3',5'-cyclic-AMP phosphodiesterase 4B (Homo sapiens) (UniProt Q07343); assay: qHTS Assay for Inhibitors of PDE-IV (AID 607; active = well fitted activation curve with a large enough effect in the main read-out, with a control signal flat, not every such curve was filed as active; note: % of control where 0% means no effect)
Procedure, shortened: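 ACTOne HEK293 cells carry a modified cAMP-gated CNG channel and express endogenous PDE4; plated 1000 cells/well, compounds up to 22.9 uM final. Membrane-potential dye fluorescence (ex 535/em 590) was read; parental cells received 10 uM forskolin + 100 uM RO 20-1724.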

[6] = biological target: Mitogen-activated protein kinase 10 (Mus musculus) (UniProt Q61831); assay: JNK3 AlphaScreen Assay (AID 530);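 note: kinase came from lysate of stimulated human HepG2 cells; signal reports phosphorylation of biotinylated GST-cJun 1-79 at Ser73 with 10 µM ATP; % is set by controls: 0 for no effect and ±100 for the full control effect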
Procedure, shortened: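 Activity was read by AlphaScreen after JNK3-containing HepG2 lysate (cytokine pre-activated) phosphorylated biotinylated GST-cJun with 10 uM ATP at room temperature. Phospho-Ser73 cJun antibody with Protein-A acceptor beads provided detection.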

[7] = biological target: Guanine nucleotide-binding protein G(i) subunit alpha-1 (Homo sapiens) (UniProt P63096); assay: qHTS Assay for Inhibitors of RGS12 GoLoco Motif Activity (Green Fluorophore) (AID 879; active = well fitted curve in the direction sought with a large enough effect; an effect the other way counts as inactive or inconclusive;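 note: 0% = labeled peptide with Gαi1 and full inhibition = labeled peptide alone without protein; negative values mean loss of peptide binding seen as reduced polarization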)
Procedure, shortened: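 A drop in FITC polarization marked displacement of the FITC-tagged RGS12 GoLoco peptide (10 nM) from Gαi1 (50 nM). Compounds were incubated 10 min at room temperature in Tris pH 7.5 buffer containing 150 mM NaCl, 0.1 mM GDP and 0.05% NP40; unlabeled peptide titration served as control.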

[8] = biological target: Muscarinic acetylcholine receptor M1 (Rattus norvegicus) (UniProt P08482); assay: qHTS Assay for Antagonists of Acetylcholine Muscarinic M1 Receptor: Kinetic Measurement of Intracellular Calcium Response (AID 943; active = well fitted curve in the direction sought with a large enough effect; an effect the other way counts as inactive or inconclusive;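 note: Fluo-4 calcium signal as peak divided by basal fluorescence over 4 min; nearly all actives have a fitted effect of over 75% in size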)
Procedure, shortened: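 Antagonism measured as reduction of carbachol-evoked (EC80, 100 nM final) calcium flux in rat M1-CHO cells after 10 min compound exposure. Fluo-4 signal read kinetically; ratio of maximal to basal fluorescence.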

[9] = biological target: Pyruvate kinase (Leishmania mexicana) (UniProt Q27686); assay: qHTS Validation Assay for Inhibitors of Leishmania Mexicana Pyruvate Kinase (AID 945; active = well fitted curve in the direction sought with a large enough effect; an effect the other way counts as inactive or inconclusive;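 note: 0% = DMSO only neutral control wells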)
Procedure, shortened: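 Eight-point qHTS titrations in triplicate, data normalized to DMSO neutral control. Reaction: 0.2 nM LmPYK E451W mutant, 0.5 mM PEP, 0.1 mM ADP, 7 mM MgCl2, pH 7.2, one hour at room temperature; luminescent ATP detection.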

[10] = biological target: Pyruvate kinase PKM (Homo sapiens) (UniProt P14618); assay: qHTS Assay for Activators of Human Muscle Pyruvate Kinase (AID 954; active = well fitted curve in the direction sought with a large enough effect, not every such curve was filed as active;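 note: 0% = uninhibited enzyme and -100% = no enzyme or full thiadiazolimine inhibition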)
Procedure, shortened: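 A coupled luminescent readout tracked ATP made from ADP by purified PKM2. Final conditions included 0.1 nM enzyme, PEP and ADP at 0.5 and 0.1 mM, pH 7.2 imidazole buffer with BSA, and a one-hour room-temperature reaction.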

[11] = biological target: Alpha-galactosidase A (Homo sapiens) (UniProt P06280); assay: Counterscreen for Glucocerebrosidase Inhibitors: qHTS Assay for Human alpha-Galactosidase at pH 4.5 (AID 992; active = well fitted curve in the direction sought with a large enough effect; an effect the other way counts as inactive or inconclusive; note: 0% is about no effect)
Procedure, shortened: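 Citrate buffer pH 4.5, Tween-20 0.005%. Enzyme 2 nM, substrate 80 uM, 20 min RT. Stop pH 10. Fluorescence Ex 365/Em 440. AC50 by Hill fit.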

[12] = biological target: alpha-glucosidase (Oryza sativa, rice) (UniProt Q653V4); assay: Counterscreen for Glucocerebrosidase Inhibitors: qHTS Assay for Rice alpha-Glucosidase at pH 5.0 (AID 997; active = well fitted curve in the direction sought with a large enough effect; an effect the other way counts as inactive or inconclusive;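 note: 0% = full activity with enzyme and -100% = basal without enzyme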)
Procedure, shortened: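 Endpoint fluorogenic assay at pH 5.0: compounds (0.7 nM to 77 uM) titrated against 4 nM rice enzyme and 400 uM 4-MU-alpha-glucoside for 20 min at room temperature; NaOH/glycine stop, read ex 365/em 440 nm, Hill-fitted AC50.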

Chain of Glucocorticoid receptor (Homo sapiens) (P04150 whole entry, looked up, the tested form may be a part): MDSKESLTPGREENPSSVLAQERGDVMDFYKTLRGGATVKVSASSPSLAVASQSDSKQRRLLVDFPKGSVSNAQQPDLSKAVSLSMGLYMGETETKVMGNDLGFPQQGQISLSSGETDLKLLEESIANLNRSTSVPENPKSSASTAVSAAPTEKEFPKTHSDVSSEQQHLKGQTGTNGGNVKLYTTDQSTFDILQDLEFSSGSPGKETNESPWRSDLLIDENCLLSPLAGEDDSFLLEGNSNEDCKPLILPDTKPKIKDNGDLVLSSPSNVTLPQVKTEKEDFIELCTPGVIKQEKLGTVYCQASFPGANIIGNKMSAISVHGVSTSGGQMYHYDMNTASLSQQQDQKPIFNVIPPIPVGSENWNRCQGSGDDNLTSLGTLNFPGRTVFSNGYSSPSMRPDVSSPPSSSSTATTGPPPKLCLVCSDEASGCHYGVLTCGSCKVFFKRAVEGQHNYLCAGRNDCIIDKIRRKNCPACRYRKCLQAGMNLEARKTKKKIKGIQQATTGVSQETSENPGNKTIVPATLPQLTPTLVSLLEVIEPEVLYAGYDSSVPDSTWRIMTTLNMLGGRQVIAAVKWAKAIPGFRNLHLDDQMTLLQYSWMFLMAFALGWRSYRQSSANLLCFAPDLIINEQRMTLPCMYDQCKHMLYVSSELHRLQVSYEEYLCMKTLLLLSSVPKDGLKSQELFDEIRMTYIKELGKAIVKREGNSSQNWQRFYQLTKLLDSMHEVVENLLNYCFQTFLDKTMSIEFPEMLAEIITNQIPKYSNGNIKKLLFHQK
Chain of 3',5'-cyclic-AMP phosphodiesterase 4B (Homo sapiens) (Q07343 whole entry, looked up): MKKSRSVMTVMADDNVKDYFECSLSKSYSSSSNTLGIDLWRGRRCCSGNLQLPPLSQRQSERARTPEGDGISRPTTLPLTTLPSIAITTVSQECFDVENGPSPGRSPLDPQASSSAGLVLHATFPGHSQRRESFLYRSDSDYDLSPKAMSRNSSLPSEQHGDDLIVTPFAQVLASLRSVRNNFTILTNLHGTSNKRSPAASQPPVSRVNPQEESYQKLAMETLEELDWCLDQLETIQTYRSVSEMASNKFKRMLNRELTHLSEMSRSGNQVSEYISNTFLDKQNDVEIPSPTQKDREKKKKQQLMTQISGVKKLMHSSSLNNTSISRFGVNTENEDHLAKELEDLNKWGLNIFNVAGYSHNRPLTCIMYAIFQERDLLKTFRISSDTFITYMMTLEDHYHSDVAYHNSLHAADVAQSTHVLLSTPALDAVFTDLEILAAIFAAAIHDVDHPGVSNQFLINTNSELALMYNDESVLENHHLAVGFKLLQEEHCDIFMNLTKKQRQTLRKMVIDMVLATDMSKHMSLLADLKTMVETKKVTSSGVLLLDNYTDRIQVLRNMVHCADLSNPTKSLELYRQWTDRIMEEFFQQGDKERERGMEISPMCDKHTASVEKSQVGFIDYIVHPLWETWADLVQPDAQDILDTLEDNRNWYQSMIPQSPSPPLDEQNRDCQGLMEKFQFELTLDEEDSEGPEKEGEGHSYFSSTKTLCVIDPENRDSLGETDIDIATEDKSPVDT
Chain of Muscarinic acetylcholine receptor M1 (Rattus norvegicus) (P08482 whole entry, looked up): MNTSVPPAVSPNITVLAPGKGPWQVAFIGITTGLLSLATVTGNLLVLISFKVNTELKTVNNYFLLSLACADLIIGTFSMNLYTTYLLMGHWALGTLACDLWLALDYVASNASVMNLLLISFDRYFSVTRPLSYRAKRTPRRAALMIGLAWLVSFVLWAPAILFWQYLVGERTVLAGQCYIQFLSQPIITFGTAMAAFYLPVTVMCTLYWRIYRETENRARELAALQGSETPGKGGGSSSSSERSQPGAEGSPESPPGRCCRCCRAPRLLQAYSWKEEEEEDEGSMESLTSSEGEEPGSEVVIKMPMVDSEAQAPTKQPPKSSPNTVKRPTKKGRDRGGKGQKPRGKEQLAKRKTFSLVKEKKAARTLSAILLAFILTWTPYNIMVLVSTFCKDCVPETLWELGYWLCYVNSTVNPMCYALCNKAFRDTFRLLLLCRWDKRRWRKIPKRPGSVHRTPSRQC
Chain of Pyruvate kinase (Leishmania mexicana) (Q27686 2-499 E452W): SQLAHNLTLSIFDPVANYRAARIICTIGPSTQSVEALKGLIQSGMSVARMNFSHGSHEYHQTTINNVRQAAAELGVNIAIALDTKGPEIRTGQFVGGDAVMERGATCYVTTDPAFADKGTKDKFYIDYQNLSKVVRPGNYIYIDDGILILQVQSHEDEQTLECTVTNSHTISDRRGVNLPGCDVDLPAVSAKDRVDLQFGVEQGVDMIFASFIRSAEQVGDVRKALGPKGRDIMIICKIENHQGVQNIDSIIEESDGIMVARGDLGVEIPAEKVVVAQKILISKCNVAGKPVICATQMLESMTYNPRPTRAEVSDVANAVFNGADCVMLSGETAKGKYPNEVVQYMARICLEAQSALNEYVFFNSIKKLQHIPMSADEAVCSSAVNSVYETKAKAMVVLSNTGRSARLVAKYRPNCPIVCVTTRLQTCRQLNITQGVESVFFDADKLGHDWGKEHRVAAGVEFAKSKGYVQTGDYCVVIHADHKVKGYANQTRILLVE
Chain of Guanine nucleotide-binding protein G(i) subunit alpha-1 (Homo sapiens) (P63096 whole entry, looked up): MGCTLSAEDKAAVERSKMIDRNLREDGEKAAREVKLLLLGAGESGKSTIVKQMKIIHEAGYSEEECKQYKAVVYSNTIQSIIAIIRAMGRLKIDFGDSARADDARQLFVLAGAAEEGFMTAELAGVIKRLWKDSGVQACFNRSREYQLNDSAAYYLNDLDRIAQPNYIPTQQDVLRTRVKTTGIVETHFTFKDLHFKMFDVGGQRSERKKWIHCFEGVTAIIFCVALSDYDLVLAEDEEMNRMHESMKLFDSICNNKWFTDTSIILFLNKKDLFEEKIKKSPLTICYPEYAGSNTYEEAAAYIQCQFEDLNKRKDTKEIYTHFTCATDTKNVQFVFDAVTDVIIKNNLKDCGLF
Chain of Pyruvate kinase PKM (Homo sapiens) (P14618 whole entry, looked up): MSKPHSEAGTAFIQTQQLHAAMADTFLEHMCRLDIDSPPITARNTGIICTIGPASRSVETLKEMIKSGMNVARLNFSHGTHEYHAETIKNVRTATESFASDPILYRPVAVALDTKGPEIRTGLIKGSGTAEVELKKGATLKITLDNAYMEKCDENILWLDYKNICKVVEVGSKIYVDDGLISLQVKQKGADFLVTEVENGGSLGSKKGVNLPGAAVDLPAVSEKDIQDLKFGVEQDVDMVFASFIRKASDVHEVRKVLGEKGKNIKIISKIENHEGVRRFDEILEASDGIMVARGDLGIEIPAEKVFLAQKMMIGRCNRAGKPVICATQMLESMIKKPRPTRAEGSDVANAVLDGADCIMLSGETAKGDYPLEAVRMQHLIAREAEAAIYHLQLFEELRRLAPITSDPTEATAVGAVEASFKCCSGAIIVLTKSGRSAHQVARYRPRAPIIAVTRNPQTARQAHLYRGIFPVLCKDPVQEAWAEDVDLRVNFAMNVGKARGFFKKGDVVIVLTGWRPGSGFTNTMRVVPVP
Chain of Alpha-galactosidase A (Homo sapiens) (P06280 whole entry, looked up): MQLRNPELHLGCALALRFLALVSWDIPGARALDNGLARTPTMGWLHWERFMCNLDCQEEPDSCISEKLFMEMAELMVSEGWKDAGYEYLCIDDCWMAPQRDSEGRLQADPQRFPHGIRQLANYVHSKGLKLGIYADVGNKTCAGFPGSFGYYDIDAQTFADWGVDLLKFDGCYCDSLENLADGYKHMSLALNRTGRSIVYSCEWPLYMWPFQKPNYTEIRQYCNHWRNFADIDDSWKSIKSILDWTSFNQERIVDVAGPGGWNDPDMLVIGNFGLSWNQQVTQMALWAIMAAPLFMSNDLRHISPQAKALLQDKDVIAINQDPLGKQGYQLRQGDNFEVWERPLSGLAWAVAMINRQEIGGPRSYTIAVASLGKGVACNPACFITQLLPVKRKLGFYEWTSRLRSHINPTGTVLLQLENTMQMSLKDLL

CCOC(=O)CSC1=C(C#N)C(=O)NC(c2ccc(OC)c(OC)c2)S1 (stereo not given)
active: activity change, negative = inhibition [2] -123%
inactive: activity change, negative = inhibition [1] -12.5% | Potency [3] > 20.6 µM

Cc1nn(-c2cccc(Cl)c2)c2c1C(c1ccncc1)C(C#N)=C(N)O2 (stereo not given)
inactive: activity change, negative = inhibition [1] 17.6% | activity change, negative = inhibition [2] -16.8% | Potency [3] > 20.6 µM

CCOC(=O)CNC(=O)CNC(=O)c1ccc(OCC(C)C)cc1
inactive: activity change, negative = inhibition [1] -5.66% | activity change, negative = inhibition [2] 8.09% | Potency [3] > 20.6 µM

CCNC(=O)COn1c(SCC(=O)NCC)nc2ccccc2c1=O
inactive: activity change, negative = inhibition [1] -9.03% | activity change, negative = inhibition [2] 9.09% | Potency [3] > 20.6 µM

ClC(Br)=C(n1cnc2ccccc21)n1cnc2ccccc21
inactive: activity change, negative = inhibition [1] -25.5% | activity change, negative = inhibition [2] -11.4% | Potency [3] > 20.6 µM

O/N=C(\c1ccc2c(c1)OCCO2)C1CCCCC1
inactive: activity change, negative = inhibition [1] -6.69% | activity change, negative = inhibition [2] -7.17% | Potency [3] > 20.6 µM

CC[C@H](C)[C@@H]1O[C@]2(CC[C@@H]1C)C[C@H]1C[C@H](CC=C(C)[C@@H](O[C@@H]3C[C@H](OC)[C@H](O[C@@H]4C[C@H](OC)[C@H](O)[C@H](C)O4)[C@H](C)O3)[C@@H](C)C=CC=C3CO[C@@H]4[C@@H](O)C(C)=C[C@@H](C(=O)O1)[C@]34O)O2
inactive: activity change, negative = inhibition [1] -26.8% | activity change, negative = inhibition [2] -35.3% | Potency [3] > 20.6 µM | Potency [4] > 20.6 µM | Potency [5]

O=C(CC(c1ccccc1)c1ccco1)N1CCOCC1 (stereo not given)
inactive: activity change, negative = inhibition [1] -9.46% | activity change, negative = inhibition [2] 1% | Potency [3] > 20.6 µM

COc1ccccc1N1CCN(C2CCN(C(=O)c3cccs3)CC2)CC1
inactive: activity change, negative = inhibition [1] 4.38% | activity change, negative = inhibition [2] -21.8% | Potency [3] > 20.6 µM

Cc1cc(=O)oc2c(CN3CCCCC3)c(O)c(Cl)cc12
inactive: activity change, negative = inhibition [1] 22.5% | activity change, negative = inhibition [2] 23.5% | Potency [3] > 20.6 µM

CC1(C)C2CCC1(C)C(OC(=O)CC(=O)O)C2 (stereo not given)
inactive: activity change, negative = inhibition [1] 4.82% | activity change, negative = inhibition [2] 8.38% | Potency [3] > 20.6 µM

CCCCOc1cccc(-c2nnc(N)s2)c1
inactive: activity change, negative = inhibition [1] -19.6% | activity change, negative = inhibition [2] 7.5% | Potency [3] > 20.6 µM

CN(C)CCCO[C@H]1[C@H]([C@H](O)CO)O[C@H]2OC(C)(C)O[C@@H]21
inactive: activity change, negative = inhibition [1] 6.88% [at 38 µM] | activity change, negative = inhibition [2] 5.42% [at 38 µM] | Potency [3] > 46 µM | Potency [4] > 46 µM | Potency [6] | Potency [5] | outcome [7] | Potency [8] | Potency [9] | outcome [10] | outcome [11] | outcome [12]

From PubChem BioAssay (NCATS)
